The campaign covered roughly 390,000 compounds. About 60 (0.02%) were called active. No stated cut-off is given here; in the data, active means activity change below about -50%; inconclusive means between about -30% and that limit; inactive means weaker than that. Many of the other results were omitted from the sample, so actives are more common in it than they were.
Molecular target: Mucolipin-1 (Homo sapiens) (UniProt Q9GZU1)
Assay: qHTS for Inhibitors of the Human Mucolipin Transient Receptor Potential 1 (TRPML1);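 further: stimulus is agonist 54-4 at its EC80 concentration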
Details: TRPML1-inducible cells, Ca2+ dye fluorescence, FDSS; stronger effect = lower value; inhibition of EC80 agonist-evoked calcium signal
Outline: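 Calcium fluorescence in TRPML1-DL cells induced overnight with Tet: a 110 s read after compound pin addition, then a 110 s antagonist read after challenge with 54-4 at 4 uM final (EC80).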
On the % scale 0 is the no-effect control and ±100 the full control effect.

Mucolipin-1 (Homo sapiens), sequence (Q9GZU1 whole entry, looked up): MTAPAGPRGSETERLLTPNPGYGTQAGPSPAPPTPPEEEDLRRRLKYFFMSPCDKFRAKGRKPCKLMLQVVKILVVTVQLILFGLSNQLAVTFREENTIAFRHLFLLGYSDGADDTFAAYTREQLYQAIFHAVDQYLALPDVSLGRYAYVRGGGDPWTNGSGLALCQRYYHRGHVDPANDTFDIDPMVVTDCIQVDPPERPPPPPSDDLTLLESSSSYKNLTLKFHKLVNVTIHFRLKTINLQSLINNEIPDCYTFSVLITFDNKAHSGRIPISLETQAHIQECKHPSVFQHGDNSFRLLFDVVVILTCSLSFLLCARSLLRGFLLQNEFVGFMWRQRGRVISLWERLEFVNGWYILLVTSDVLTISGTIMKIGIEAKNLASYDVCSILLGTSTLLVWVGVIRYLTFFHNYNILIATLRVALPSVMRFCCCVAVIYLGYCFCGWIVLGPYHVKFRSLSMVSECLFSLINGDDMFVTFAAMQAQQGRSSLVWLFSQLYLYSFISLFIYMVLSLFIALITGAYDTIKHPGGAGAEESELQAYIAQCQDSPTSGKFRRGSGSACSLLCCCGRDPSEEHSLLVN

Activity change, negative = inhibition, inactive:
Cc1ccc(Cl)cc1-n1ncc2c(N3CCC(C(N)=O)CC3)ncnc21 0.447%
COc1ccc(C2=NC3(CCCCC3)N(CC(=O)Nc3ccc(C(C)C)cc3)C2=O)cc1 8.59%
Cc1c(NC(=O)C(C)(C)C)cccc1-c1nc2ccccc2s1 -0.118%
Cn1nnc2c(N3CCN(c4ccccc4)CC3)ncnc21 -12.6%
O=C(CS(=O)(=O)c1cccc2nsnc12)N1CCN(c2cccc(Cl)c2)CC1 -7.54%
CCN(CCCNC(=O)c1cc2c(=O)n(CC)c3ccccc3c2s1)Cc1ccccc1 14.6%
O=C(Nc1nc2c(s1)CCCC2)c1ccccc1F 7.29%
CCn1cc2nc(SCc3ccccc3Cl)n(CCc3ccccc3)c(=O)c2n1 -16.2%
CN1CCN(/[N+]([O-])=N/Oc2ccc([N+](=O)[O-])cc2[N+](=O)[O-])CC1 -8.85%
Cc1ccc(S(=O)(=O)N(CC(=O)Nc2ccc(Cl)cc2Cl)c2ccccc2C)cc1 59.9%
COc1cc(NC(=O)Cn2nc(-c3ccc(C)c(C)c3)ccc2=O)cc(OC)c1 -17.3%
COc1ccccc1-c1nnc(C2CCN(C(=O)c3ccc(Cl)cc3)CC2)o1 -16.2%
COc1cc(OC)cc(C(=O)Nc2c(C(=O)Nc3ccc(F)cc3)oc3ccccc23)c1 -0.263%
Cc1ccc(Cn2cnc3c(cnn3C(C)(C)C)c2=O)c(F)c1 38.8%
COc1cc(OC)cc(-c2nc3nc(C)c(CCC(=O)Nc4ccccc4)c(C)n3n2)c1 -13.4%
O=C(COc1ccccc1)NCc1ccc2c(c1)CCN2C(=O)c1ccc(F)cc1 25.6%
Cn1c(=O)c2sccc2n2c(CCC(=O)NCc3ccccc3Cl)nnc12 2.41%
CCn1c(C(=O)Nc2cc(Cl)ccc2C)cc2sc(Cl)cc21 16.9%
Cc1ccc(-n2c(SCC(=O)c3ccccc3)nc3c([nH]c4ccccc43)c2=O)cc1 13.9%
CCC(=O)N1CCc2cc(Br)cc(S(=O)(=O)CCC(=O)N3CCN(c4ccc(F)cc4)CC3)c21 -21.4%
CCc1ccc2ncc3c(-c4ccc(C)cc4)nn(CC(=O)NCc4ccccc4)c3c2c1 1.33%
COc1ccc(-c2nc3sc(CCNS(=O)(=O)c4ccc(F)c(C)c4)c(C)n3n2)cc1 16.5%
COc1cccc(-c2nnc(SCC(=O)N3CCC(C)CC3)o2)c1 0.454%
Cn1c(C(=O)N2CCC(C(=O)N3CCN(c4ccccc4)CC3)CC2)cc2sccc21 -0.29%
COc1ccc(CN2CCC(=O)c3ccccc3S2(=O)=O)cc1 -9.22%
C=C1CCN(C(CC(C)C)C(=O)N2CCOCC2)S(=O)(=O)c2ccccc21 (stereo unspecified) -14.1%
COC(=O)c1ccc(-c2nc3cc(NC(C)=O)ccc3o2)cc1 12.1%
Cc1ccc(NC(=O)NC(C)c2c(-n3cccc3)sc(C)c2C)c(C)c1 (stereo unspecified) 43%
CCCS(=O)(=O)c1c(Nc2ccccc2C)sc(C(=O)c2ccccc2)c1N 6.08%
N#Cc1ccccc1Cn1cnc2nc3c(cc2c1=O)CCCC3 -15.7%
Cc1ccc(SCC(CC(C)C)N2CCN(CCc3ccccc3)CCC2=O)cc1 (stereo unspecified) 35%
Cn1nnnc1SCCCNCc1ccc(Cl)cc1 25.2%
Cc1cccc2c1-c1sc(C(=O)Nc3ccc(F)cc3F)cc1CO2 18.7%
CCOc1ccc(CCNC(=O)c2cc3c(=O)n(C)c4ccccc4c3n2C)cc1 -10.6%
COc1ccc(C(CCN2CCOCC2)c2c(OC)cc(OC)c3c2OC(=O)CC3c2ccc(OC)cc2)cc1 (stereo unspecified) -3.63%
Cc1cccc(N2CCN(C(=O)c3cnc(N4CCCC4)nc3C)CC2)c1C 12.6%
COc1ccc(-c2c3c(=O)n(C)c(=O)n(C)c3c3c(C)nc4ccccc4n23)cc1 -0.184%
O=C(CCc1nc(CN2CCN(S(=O)(=O)c3ccc(Cl)cc3)CC2)no1)N1CCCCC1 8.21%
COc1ccc(S(=O)(=O)n2nc(C)c(S(=O)(=O)N3CCCCCC3)c2C)cc1 -9.9%
COc1ccc(S(=O)(=O)c2c(Nc3cccc(Cl)c3)sc(C(=O)c3ccccc3)c2N)cc1 17%
COc1cccc(CNC(=O)c2ccc3c(c2)N(Cc2ccc(C(F)(F)F)cc2)C(=O)c2ccccc2S3)c1OC 37.3%
CCCSc1ncc(Cl)c(C(=O)Nc2sc3c(c2C(=O)NCCOC)CCCC3)n1 20.3%
Cc1nn(C(C)C(=O)NCCc2ccccc2)c(=O)c2c1sc1ccccc12 (stereo unspecified) -5.78%
COC(=O)c1ccc(NC(=O)c2cnn(-c3ccc(Cl)cc3)c2C2CCN(C(=O)OC(C)(C)C)CC2)cc1 -3.85%
Cc1ccc(C)c(N2C(=O)N(Cc3c(F)cccc3Cl)c3ccccc3S2(=O)=O)c1 -2.54%
COc1cccc(NC(=O)c2csnn2)c1 -5.21%
Cc1ccc(OCC(=O)Nc2ccc(OCc3cc(=O)n4c(C)csc4n3)cc2)cc1C 21.1%
Cn1c(=O)c(=O)n(C)c2cc(NC(=O)c3ccccc3Br)ccc21 18.3%
Cc1ccc(C)c(Oc2c(C(F)(F)F)oc3c(CN4CCN(C)CC4)c(O)ccc3c2=O)c1 11.9%
Cc1cccc(C(=O)Nc2ccc(-c3nc4ncccc4o3)cc2C)c1 -6.3%
CC(C)(C)n1ncc2c(=O)n(Cc3ccc(C(=O)c4ccccc4)cc3)cnc21 1.11%
Cc1c(NS(=O)(=O)c2ccc(Cl)cc2)c(=O)n(-c2ccccc2)n1C -2.41%
C=C1CCN(Cc2ccc(OC)cc2)S(=O)(=O)c2ccccc21 57%
Cc1cc(O)c(C(c2ccccc2)N2CCN(c3ccccc3F)CC2)c(=O)n1Cc1ccco1 (stereo unspecified) 19%
Cc1cc(C)cc(OCC(=O)Nc2c(C(=O)c3ccccc3)oc3ccccc23)c1 -3.38%
COc1cc(Br)cc2cc(S(=O)(=O)c3ccccc3)c(=O)oc12 0.895%
CCOc1ccc(C(=O)c2cn(Cc3ccc(F)cc3)c3ccc(F)cc3c2=O)cc1 34.7%
Cn1cc(S(=O)(=O)N2CCCCCC2)cc1C(=O)N1CCN(c2ccc(F)cc2)CC1 -18.5%
CCOc1ccccc1CNC(=O)c1cnc2c(-c3ccc(OCC)c(OCC)c3)c(C)nn2c1C -5.19%
COc1cc(OC)c2c(C)cc(=O)oc2c1C(CCN1CCCCC1)c1ccc(N(C)C)cc1 (stereo unspecified) -6.66%
CCC(Sc1nnc(-c2ccc(OC)cc2)c(-c2ccc(OC)cc2)n1)C(=O)NC1CCCCC1 (stereo unspecified) -8.91%
CCC1=Nc2cc(C(=O)NCC(C)c3ccccc3)ccc2Sc2ccc(C)cc21 (stereo unspecified) 12%
CCN(CC)/[N+]([O-])=N/OCOC(=O)Cc1c(C)n(C(=O)c2ccc(Cl)cc2)c2ccc(OC)cc12 37.6%
Cc1ccccc1OCc1nc2c3cnn(-c4ccccc4F)c3ncn2n1 -5.46%
COc1ccc(CNC(=O)c2ccc(NC(=O)N3CC4CCCN4c4ccccc43)cc2)cc1 (stereo unspecified) 12%
COc1cccc2cc(-c3nc(Cl)c4c5c(sc4n3)CC(C)CC5)c(=O)oc12 (stereo unspecified) -7.72%
COc1ccc(N2CCN(C(=O)C3CCCN(C(=O)c4cc5sccc5n4C)C3)CC2)cc1 (stereo unspecified) -10.9%
CCOc1ccc(S(=O)(=O)Nc2ccc3oc4c(c3c2)CC(C)CC4)cc1 (stereo unspecified) 2.72%
COc1c(Cl)cc(C(=O)N(Cc2ccccc2F)C2CCS(=O)(=O)C2)cc1Cl (stereo unspecified) -13.9%
COc1cccc(C(=O)NC2=NC(c3ccc(N(C)C)cc3)CC(=O)N2)c1 (stereo unspecified) 4.87%
COc1ccc(NC(=O)C2CCCN(S(=O)(=O)c3c(C)[nH]c(=O)[nH]c3=O)C2)c(OC)c1 (stereo unspecified) -13.7%

Source: PubChem BioAssay AID624415 (National Center for Advancing Translational Sciences (NCATS), 2012)
